Source: PubChem BioAssay AID463173 (ICCB-Longwood Screening Facility, Harvard Medical School, 2010)
About 4,300 (8.3%) of roughly 52,000 compounds were called active. Rule as the data show it: active = survival mostly below about 52% (no sharp cut-off); inactive = mostly above about 56%. Only a selection was taken, and actives are over-represented in it overall.

The molecules below were run on DeltatarO mutant (assay: S. aureus survival, RN4220 and DeltatarO strains – OD600, teichoic acid synthesis inhibitors, primary screen (AID 463173)). Conditions: S. aureus RN4220 wild type/DeltatarO growth, OD600, 18 h, active compounds read low, screened at 18.75 µg/mL (by protocol).

| SMILES | survival |
| --- | --- |
| O=c1ccc(-c2ccccc2)nn1Cc1ccc(F)cc1Cl | 49% (inactive) |
| Cc1ccc(CNS(=O)(=O)c2ccc(-c3cnc(C4CC4)o3)cc2)cc1 | 76% (inactive) |
| CCN(CC)CCNC(=O)c1c(C)oc2ncn(C)c(=O)c12 | 91% (inactive) |
| CCOc1ccc(N(CC)C(=O)CCc2nc(-c3ccccc3F)no2)cc1 | 46% (inactive) |
| CCOc1ccc(NC(=O)C(C)Sc2nnc3cc(C)c4ccccc4n23)cc1 (stereo unspecified) | 73% (inactive) |
| CC(=O)NC(Cc1cccc(C)c1)C(=O)NC1CCN(c2nc(C)cc(C)c2C#N)CC1 (stereo unspecified) | 97% (inactive) |
| CCOC(=O)c1c(NC(=O)COc2cccc(C)c2C)sc2c1CCC(CC)C2 (stereo unspecified) | 59% (inactive) |
| COC(=O)c1cnn2c(C)c(Cc3c(C)cc(C)cc3C)c(C)nc12 | 83% (inactive) |
| COCCn1c(SCC(=O)c2ccc(OC)cc2)nc2cc(C(=O)NC3CCCC3)ccc2c1=O | 94% (inactive) |
| COc1cc(CSc2ncc(CO)n2Cc2ccc(C)cc2)cc(OC)c1 | 92% (inactive) |
| Cc1ccc(Cl)cc1N1CCN(CCNC(=O)Nc2ccccc2Cl)CC1 | 77% (inactive) |
| COc1ccc(C)cc1S(=O)(=O)NCC(c1cccs1)S(=O)(=O)c1ccc(C)cc1 (stereo unspecified) | 69% (inactive) |
| O=C(COc1ccc(F)cc1)Nc1ccc2nc(SCCOc3ccccc3)sc2c1 | 87% (inactive) |
| Cc1cccc(-c2nc(CSCC(=O)NCCc3ccc(Cl)cc3)c(C)o2)c1 | -7% (active) |
| CSCCC(NS(=O)(=O)c1ccc2c(c1)oc(=O)n2C)C(=O)NCc1ccc(Cl)cc1 (stereo unspecified) | 92% (inactive) |
| CCn1cc2nc(SCc3cccc(Cl)c3)n(Cc3ccc(C)cc3)c(=O)c2n1 | 44% (inactive) |
| COc1ccc2c(c1)c1c(c(=O)n(Cc3ccccc3)c(=O)n1CC(=O)NCc1ccccc1)n2C | 91% (inactive) |
| Cc1cc(C)c(NC(=O)CSc2nc3nccnc3c(=O)n2CCc2c[nH]c3ccccc23)c(C)c1 | 48% (inactive) |
| Cc1cn(C)c(CC(=O)NCc2cccc(Cl)c2)c1C(=O)O | 20% (active) |

| SMILES | survival |
| --- | --- |
| COc1ccccc1C(=O)Nc1ccc(C(=O)OCc2cc(=O)n3nc(C4CC4)sc3n2)cc1 | 72% (inactive) |
| Cn1c(-c2ccccc2)cnc1NCc1ccccc1O | 46% (active) |
| CCc1ccc(CN2C(=O)c3ccccc3C2C(=O)NC2CCCCCC2)cc1 (stereo unspecified) | 75% (inactive) |
| CC1=CC(C)(C)N(CC(=O)c2ccccc2)c2ccc(C)cc21 | 97% (inactive) |
| COCCN1C(=O)N(c2cccc(OC)c2)C(=O)C1CC(=O)Nc1ccccc1 (stereo unspecified) | 139% (inactive) |
| Cc1ccc(C)c(CN2C(=O)c3ccccc3S(=O)(=O)c3ccc(C(=O)N4CCCCC4)cc32)c1 | 61% (inactive) |
| CCOC(=O)CC1c2cc(OCC)c(OCC)cc2CCN1C(=O)Nc1cccc(Cl)c1 (stereo unspecified) | 41% (active) |
| O=S(=O)(Nc1cccc(-c2ccc(N3CCOCC3)nn2)c1)c1ccc(F)cc1F | 62% (inactive) |
| Cc1c(C(=O)N(Cc2ccco2)Cc2ccccc2Cl)oc2ccc(F)cc12 | 42% (active) |
| O=C(NCCc1ccc(Cl)cc1)C(=O)NCC(c1ccco1)S(=O)(=O)c1cccs1 (stereo unspecified) | 20% (active) |
| Cc1cccc(Oc2ccc3c(c2)Oc2ccccc2NC3=O)c1 | 73% (inactive) |
| CC1CCN(S(=O)(=O)c2ccc3c(c2)N(CC(=O)NCC(C)c2ccccc2)C(=O)CO3)CC1 (stereo unspecified) | 64% (inactive) |
| Cc1cc(C)cc(NC(=O)c2cccc3c2C(=O)N(C2CCCCC2)C3)c1 | 33% (active) |
| Cc1ccccc1OCCn1c(CCNC(=O)C2CCCCC2)nc2ccccc21 | 77% (inactive) |
| CCOc1ccccc1NC(=O)CSc1nc2c(oc3ccccc32)c(=O)n1-c1ccc(C)c(C)c1 | 88% (inactive) |
| COc1cccc(NC(=O)Nc2ccc3snnc3c2)c1 | 68% (inactive) |
| CCCCN(C)CCNC(=O)c1cc(-c2ccc(Cl)s2)nc2ccccc12 | 62% (inactive) |
| Fc1ccc(-c2nc(-c3cccs3)c(-c3cccs3)[nH]2)cc1 | 64% (inactive) |
| CCOC(=O)c1c(C)oc2nc(C)nc(NCC3CCN(Cc4ccc(C)cc4)CC3)c12 | 91% (inactive) |

| SMILES | survival |
| --- | --- |
| Cc1cccn2c(=O)c(C(=O)NCCc3ccccc3)cnc12 | 58% (inactive) |
| Cc1ccc(N2CCN(C(=O)c3ccc(Nc4nc5ccccc5n5nnnc45)cc3)CC2)c(C)c1 | 82% (inactive) |
| CCc1nnc(NC(=O)c2nc(S(=O)(=O)Cc3cccc(C)c3)ncc2Cl)s1 | 31% (active) |
| O=C(CN1C(=O)CSc2ccc(S(=O)(=O)N3CCCCC3)cc21)NCc1ccc(F)cc1Cl | 79% (inactive) |
| Cc1ccc(OCCSc2nc3ccccc3n2CC(=O)NC(C)C)cc1 | 52% (inactive) |
| COc1ccc(-c2onc(C)c2C)cc1S(=O)(=O)NCc1ccco1 | 67% (inactive) |
| CCOc1ccc(NC(=O)CSc2nnc3scc(-c4ccccc4)n23)cc1 | 17% (active) |
| CNS(=O)(=O)c1cn(CC(=O)Nc2ccc(OC)c(Cl)c2)cc1S(=O)(=O)NC | 74% (inactive) |
| Cc1cccc(Cc2c(C)nc3nc(SCc4ccccc4Cl)nn3c2C)c1 | -9% (active) |
| Cc1onc(-c2ccccc2Cl)c1C(=O)Oc1ccc(Br)cc1 | 41% (active) |
| Clc1cccc(Nc2ncnc3c2nc2n3CCCCC2)c1 | 17% (active) |
| CCc1ccc(C(=O)c2cn(CC(=O)Nc3ccc4c(c3)OCCO4)c3ccc(C)cc3c2=O)cc1 | 57% (active) |
| COc1ccc(C(=O)Nc2nnc(S(=O)(=O)N3CCC(C)CC3)s2)cc1OC | 79% (inactive) |
| CC(C)NC(=O)CSc1nc2ccccc2[nH]1 | 60% (inactive) |
| COc1ccccc1C(=O)Nc1c(C(=O)Nc2ccccc2F)oc2ccccc12 | 13% (active) |
| Cc1ccc(-c2nc(C(=O)NCc3ccc(Cl)cc3)c3n2CCCCC3)cc1 | 56% (inactive) |
| Cc1cccc(-n2c3nc(=O)n(C)c(=O)c-3cc3ccc(Cl)cc32)c1C | 81% (inactive) |
| CCc1ccc(Nc2ncnc3c2cnn3-c2cc(Cl)ccc2C)cc1 | 77% (inactive) |
